NPC1 prom act: activates the NPC1 promoter. Huh7 NPC1 promoter luciferase reporter, 24 h. Potency, µM (doses to about 9.22 µM), for the others: top-dose activation, usual class: activators. hit rate 2.4% among 320,000. AID 485313; note: % of control where 0% means no effect; nearly all actives have a fitted effect of over 60% in size
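Luciferase expression driven by the NPC1 promoter was measured in stably transfected Huh7 cells after a 24 h compound incubation, using a luciferase reagent and a luminescence read.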
Luc counter: Kinase-Glo luciferase inhibition (counter-screen); Q27757; Kinase-Glo luciferase, ATP luminescence, 8 min; Potency, µM (doses to about 38.3 µM), for inactives: at the top dose activity change, negative = inhibition, hits mostly inhibitors; hit rate 0.28% among 200,000; AID 1379; note: % is set by controls: 0 for no effect and ±100 for the full control effect; nearly all actives have a fitted effect of over 60% in size
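Recombinant Kinase-Glo luciferase, 10 uM ATP (linear range), luciferin; imidazole pH 7.2 / KCl / MgCl2 / Tween / BSA buffer; 8 min RT; luminescence.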
Rab9 promoter act: activates the Rab9 promoter; Potency, µM (doses to about 9.22 µM), for the others: at the highest dose activation, negative = inhibition, most hits filed as activators; hit rate 2.8% among 320,000; AID 485297; Huh7 Rab9 promoter-luciferase reporter, luminescence, 24 h; note: % of control where 0% means no effect; nearly all actives have a fitted effect of over 60% in size
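Huh7 cells stably carrying Rab9 promoter–luciferase reporter, plated 1500 cells/well, compound added after 2 h and incubated 24 h at 37 °C; luciferase luminescence then read after 10 min with detection reagent.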
SMN2 splice up: SMN2 splice variant enhancement | Potency, µM (series often up to 46.1 µM), without a hit: at the highest dose activity change, positive = activation, most hits filed as activators | hit rate 2.8% among 210,000 | HEK293 SMN2-luciferase splicing reporter, luminescence, 30-36 h; note: % of control where 0% means no effect; nearly all actives have a fitted effect of over 55% in size
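HEK293 cells carry an SMN2 […]–luciferase reporter in which exon 7 inclusion puts luciferase in frame. Cells were plated 10-12 h before compound addition, then incubated 30-36 h at 37C. ONE-Glo luminescence was read; sodium butyrate at 4.5 mM final served as control.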
FLuc counter: counter-screen for miR-21 project: firefly luciferase inhibitors or activators | P08659 | purified FLuc, Km substrates, luminescence inhibition | Potency, µM (titrated, usually from 57.5 µM), for inactives: at the highest dose activity change, negative = inhibition, hits mostly inhibitors | hit rate 6.9% among 360,000 | AID 588342;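 note: plate controls were vehicle for no effect and reference inhibitor for full effect; nearly all actives have a fitted effect of over 55% in size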
Target sequence (P08659 whole entry, looked up): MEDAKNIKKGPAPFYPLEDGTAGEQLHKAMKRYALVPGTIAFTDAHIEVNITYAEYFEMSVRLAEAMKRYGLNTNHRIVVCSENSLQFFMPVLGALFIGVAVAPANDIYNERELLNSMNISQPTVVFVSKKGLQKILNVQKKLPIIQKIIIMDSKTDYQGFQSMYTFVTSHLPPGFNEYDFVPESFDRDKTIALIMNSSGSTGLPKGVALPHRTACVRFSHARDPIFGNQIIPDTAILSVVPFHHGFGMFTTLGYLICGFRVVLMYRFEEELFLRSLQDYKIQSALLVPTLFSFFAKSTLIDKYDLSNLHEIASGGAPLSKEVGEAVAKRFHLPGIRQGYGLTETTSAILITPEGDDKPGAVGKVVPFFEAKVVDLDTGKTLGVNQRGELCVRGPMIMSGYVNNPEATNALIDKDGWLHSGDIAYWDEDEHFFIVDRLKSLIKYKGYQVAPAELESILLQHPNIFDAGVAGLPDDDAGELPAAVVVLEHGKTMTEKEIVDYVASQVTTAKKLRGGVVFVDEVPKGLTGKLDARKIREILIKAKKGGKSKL
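Purified P. pyralis luciferase (10nM final) with 10uM D-luciferin and 10uM ATP (Km levels) in 50mM Tris acetate pH 7.5, 10mM Mg acetate, 0.01% Tween-20, 0.05% BSA; qHTS 6-point titration, ~60 µM downward; luminescence read.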
ELG1 genotoxic: induces genotoxicity in HEK293T cells with luciferase-tagged ELG1; HEK293T ELG1-luciferase reporter, luminescence, 16 h; Potency, µM (highest dose often 46 µM), for inactives: top-dose activity change, positive = activation, hits mostly activators; hit rate 1.3% among 330,000; AID 504466; note: % of control where 0% means no effect; nearly all actives have a fitted effect of over 60% in size
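Cells (2,000/well) expressing the ELG1-luciferase fusion are dosed by pin tool and kept 16 hr at 37 °C, 5% CO2. Signal comes from ONE-Glo luciferase reagent after 30 min at room temperature.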
* marks the source's active call; other numbers are inactive results; ? = inconclusive; . = not tested or not shown; [ ] = remark or other dose. An excerpt weighted towards active compounds, which were near 7.4% of everything screened. Calls come from the whole dose curve; as a rule, active = well fitted curve in the direction sought with a large enough effect; inconclusive = small, poorly fitted or top-dose-only effect, or another doubt; inactive = no such curve, though single readings can be large; an effect the other way counts as inactive or inconclusive. Potency is the fitted concentration of half-maximal effect.

SMILES | NPC1 prom act | Luc counter | Rab9 promoter act | SMN2 splice up | FLuc counter | ELG1 genotoxic
CC(=O)/C(N=Nc1ccc2c(c1)OCO2)=C(\C)O | 2.8µM* | ? | 3.5µM* | 14µM* | 21µM* | ?
O=C(O)Cc1ccc(NC(=O)c2ccc(NC(=O)c3ccco3)cc2)cc1 | -1% | 4% | 0% | -20% | ? | 6%
CC(=O)c1cnc2sccn2c1=O | -3% | -2% | 3% | -6% | -3% | 0%
CC(=Nc1ccccc1)C1=C(O)COC1=O | -3% | 7% | -3% | -11% | 0% | 3%
CC(=O)Nc1ccc(-c2nnc(SCC(=O)Nc3ccc4c(c3)oc3ccccc34)n2C)cc1 | ? | -4% | ? | -4% | 1.2µM* | 1%
O=C(O)c1cccc(-c2ccc(/C=N/Nc3ccc([N+](=O)[O-])cc3)o2)c1 | 1% | . | -4% | . | 11µM* | 2%
CN(C)CCCN(C(=O)c1ccco1)c1nc(-c2ccc(Cl)cc2)cs1 | 6% | . | -8% | . | -10% | 0%
Cn1nnnc1SCC(=O)c1ccco1 | 1% | -3% | 0% | -23% | 8% | 1%
O=[N+]([O-])c1ccc(Nc2ccc(F)cc2)cc1 | -1% | . | 2% | . | -3% | -2%
C/C(=N\NC(=O)c1cc2ccccc2cc1O)c1cc2ccccc2o1 | 20% | . | 11% | . | 15µM* | -11%
O=C(CSc1nc2c(oc3ccccc32)c(=O)[nH]1)Nc1cccc(Cl)c1 | . | . | . | 20µM* | 1.2µM* | .
CCN(CC(=O)Nc1c(F)cccc1F)C(=O)c1ccc(C#N)cc1 | 0% | . | 7% | . | 1% | -4%
CCOc1ccc(NC(=O)c2ccc(OC)cc2)cc1 | ? | -5% | 20%[1.84 µM] | 13% | ? | 16%
O=C(/C=C/c1ccco1)Nc1ccc2c(c1)OCCO2 | 2.2µM* | -17% | 0.63µM* | 8.9µM* | 1.9µM* | -5%
O=C(CN1C(=O)/C(=C/c2cccc(Br)c2)SC1=S)NCCCN1CCOCC1 | 5% | . | 6% | . | 21µM* | -3%
C/C=C(\C)C(=O)OC1CC(C)(C)C[C@H]2C3=CC[C@@H]4[C@@]5(C)CCC(O[C@@H]6O[C@@H](C(=O)O)[C@@H](O)C(O[C@@H]7OC[C@H](O)[C@@H](O)[C@@H]7O[C@@H]7OC(CO)C(O)[C@@H](O)[C@@H]7O)C6O[C@@H]6OC(CO)C(O)C(O)C6O)[C@@](C)(CO)[C@@H]5CC[C@]4(C)[C@]3(C)CC(O)[C@@]12CO (stereo partly drawn) | . | . | . | . | . | 12%
CCOC(=O)CSc1nc(C)c2cc(OC)ccc2n1 | -5% | 1% | 2% | 41% | 24µM* | ?
COc1ccccc1/C=N/OC(=O)c1ccc(C)cc1 | -7% | -1% | -1% | . | 1.9µM* | 4%
O=C(CSc1ccc(F)cc1)Nc1ccc(Br)cc1 | ? | -2% | 2.8µM* | ? | 13µM* | ?
CCc1nc2sc3c(N4CCCCC4)ncnc3c2c2c1CCCC2 | . | . | . | -4% | 0% | .
Cc1sc2nc(-c3cccnc3)nc(Cl)c2c1-c1ccccc1 | ? | -2% | 17% | ? | 17µM* | 11%
N#CCCC(CCC#N)C1=NCCc2ccccc21 | -6% | . | -1% | . | 2% | 1%
Cc1ccccc1NC(=S)NC(=O)COc1ccccc1C | 0% | . | 15% | . | ? | -4%
Clc1ccc(-c2csc(Nc3ccccc3)[n+]2Cc2ccco2)c(Cl)c1 | ? | -2% | 2.8µM* | -47% | 12µM* | 10%
CCN(CC)S(=O)(=O)c1cc(C(=O)NC2=NCCS2)ccc1Cl | 6% | -4% | -2% | -5% | ? | 1%
SMILES | NPC1 prom act | Luc counter | Rab9 promoter act | SMN2 splice up | FLuc counter | ELG1 genotoxic
COc1ccccc1-c1cc(C(=O)N/N=C/c2ccoc2)c2ccccc2n1 | -2% | . | 2% | . | ? | 2%
CCCCOc1ccc(C(=O)Nc2ccc3c(c2)OCO3)cc1 | 22% | -2% | ? | ? | ? | ?
CCOC(=O)c1c(S(=O)(=O)N2CCCC(C(=O)N3CCN(c4ccccc4)CC3)C2)c(C)n(C)c1C (stereo not drawn) | . | . | . | . | -10% | .
NC(=O)c1ccccc1NC(=O)/C=C/c1c(Cl)cccc1Cl | ? | -22% | 3.2µM* | 46% | 19µM* | 12%
CCN(CC)c1ccc(NC(=O)c2cccc(C)c2OC)c(C)c1 | 1.1µM* | -12% | ? | ? | 11µM* | ?
N#C/C(=C\c1ccco1)c1nc2ccccc2s1 | 29% | ? | ? | 11µM* | 1.7µM* | 7.3µM*
O=C(NC(=S)NCC1COc2ccccc2O1)c1ccccc1 (stereo not drawn) | 0% | 3% | 0% | -33% | ? | 0%
O=C(CNc1ccccc1)N/N=C/c1ccc2c(c1)OCO2 | 5% | 1% | 3% | 7% | ? | 2%
CCNc1ccc(Br)cc(C(=O)/C=C/c2ccc(Cl)cc2Cl)c1=O | -3% | -4% | -1% | -110% | -9% | -12%
COc1cc2cc(CCCOC(=O)c3ccc(C#N)cc3)oc(=O)c2cc1OC | -3% | . | 0% | . | -2% | 4%
COc1cccc(C(=O)COc2cccc(NC(=O)c3ccco3)c2)c1 | 0% | -10% | -3% | . | 27µM* | -2%
CCOc1ccc(Br)cc1C(=O)N/N=C/c1cccc(C)n1 | 1% | . | -2% | . | 2% | 1%
CCN1C(=O)/C(=C2/C=CC=CN2C)SC1=S | 1% | -2% | 2% | 9% | -7% | -3%
N=c1oc2cc(O)ccc2cc1C(=O)Nc1ccc(Br)cc1 | 1.8µM* | . | 1.4µM* | . | 2.7µM* | 17%
Cc1cccc(C)c1NC(=O)c1c[nH]c2ccccc12 | ? | . | 22%[1.84 µM] | . | 12µM* | ?
O=C(Oc1ccccc1/C=C\C(=O)c1cc2ccccc2o1)c1cccc(F)c1 | 23% | 2% | ? | -106% | 8.5µM* | ?
COc1ccc(CNC(=O)C(=O)NCC2OCCN2S(=O)(=O)c2ccc3c(c2)OCCO3)cc1 (stereo not drawn) | 1% | -2% | -8% | -38% | -3% | -1%
O=C1C[C@@H]2c3c(cccc3CN1Cc1ccc(F)cc1)C[C@@H](O)[C@H]2O | -5% | . | -4% | . | 0% | 1%
COc1ccc(-c2csc(NC(=S)NC(=O)c3ccco3)n2)cc1 | -3% | -1% | -1% | ? | 0% | 20%
COc1ccc(C(=O)/C=C2/C(=O)Nc3ccccc32)cc1 | 3% | . | 0% | . | 2.4µM* | ?
CCOC(=O)c1c(-c2ccccc2Cl)csc1NC(=O)CSc1nc(C)cc(=O)[nH]1 | -1% | 0% | -3% | -11% | 2% | 0%
COc1ccc(NC(=O)c2cc3ccccc3[nH]2)cc1 | 3.2µM* | . | 2µM* | . | ? | ?
Cc1cc(C)c2c(CN3CCCCC3)cc(=O)oc2c1 | 3% | . | -1% | . | ? | 8%
COc1ccccc1C(=O)Nc1ccc(N2CCCCC2)cc1 | ? | -5% | 4µM* | 18µM* | 2.7µM* | 2.9µM*
